Most compounds without a hit are left out; they make up all but 2.7% or so of the library.
Integrin act MD: integrin-mediated muscular dystrophy alleviation activation; hit rate 0.064% among 350,000; Potency, µM (titrated, usually from 38.3 µM), hits mostly activators; alpha7betagal myoblasts, beta-gal FDG fluorescence, 48 h; note: nearly all actives have a fitted effect of over 60% in size
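alpha7betagal+/- myoblasts (passage 13, 250/well) treated 48 h at 37C with compounds at 1:260 dilution of DMSO stock. Lysed, then beta-galactosidase activity read as FDG fluorescence (ex 480/em 540) after 30 min, with pre-read for autofluorescence.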
BRCA1 expr up: BRCA1 expression activation. MCF7-BRCA1-FFLuc reporter, luminescence, 48 h; response scale: scaled: vehicle 0%, 10 µM genistein 100%. Potency, µM (titrated, usually from 46.1 µM), most hits filed as activators. hit rate 1.1% among 380,000; note: nearly all actives have a fitted effect of over 80% in size
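Compounds are tested at multiple concentrations on MCF7 BRCA1-luciferase reporter cells seeded at 2000 per well; after 48 h, a single luminescence end-point is taken and curves fitted to the normalized data.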
GLP-1R inv ag: acts as inverse agonist at human GLP-1 receptor; hit rate 1.6% among 410,000; Potency, µM (doses to about 38.3 µM), hits mostly inhibitors; HEK293 GLP-1R CRE-luciferase, luminescence, 24 h; GLP-1R form is constitutively active; P43220; note: nearly all actives have a fitted effect of over 55% in size
Target sequence (P43220 whole entry, looked up): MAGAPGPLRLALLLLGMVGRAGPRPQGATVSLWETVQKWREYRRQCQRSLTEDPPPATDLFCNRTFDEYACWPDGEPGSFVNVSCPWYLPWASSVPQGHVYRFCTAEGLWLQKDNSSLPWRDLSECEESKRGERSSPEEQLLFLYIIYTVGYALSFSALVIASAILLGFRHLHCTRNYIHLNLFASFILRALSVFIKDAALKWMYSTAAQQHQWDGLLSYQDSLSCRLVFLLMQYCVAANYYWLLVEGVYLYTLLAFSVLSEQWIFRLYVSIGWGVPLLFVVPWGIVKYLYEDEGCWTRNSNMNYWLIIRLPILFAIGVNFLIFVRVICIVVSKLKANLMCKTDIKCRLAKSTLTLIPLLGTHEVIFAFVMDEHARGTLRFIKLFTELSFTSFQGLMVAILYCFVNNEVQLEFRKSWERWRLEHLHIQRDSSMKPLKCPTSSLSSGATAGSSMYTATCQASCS
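Seeding at 200 cells/uL, 12 h culture, 24 hr compound treatment, then luciferase reagent and a luminescence read; cells are HEK293 stably expressing a constitutively active GLP-1R plus cAMP-responsive luciferase.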
HEK293 tox: cytotoxicity in counter-screen for GLP-1R inverse agonists; Potency, µM (series often up to 38.3 µM), actives largely listed as inhibitors; HEK293 cAMP-luciferase reporter cells, luminescence, 24 h; hit rate 0.13% among 410,000;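 note: loss of luciferase light is scored as toxicity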
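Step one: seed cells (200 cells/uL, DMEM with 10% Nu serum, 1% pen-strep). Step two: 12-hour incubation at 37 deg C. Step three: pin 23 nL compound, incubate 24 hr. Step four: add luciferase reagent, read luminescence 12 min later.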
GLP1R ag: GLP-1 receptor (human) agonism; AID 624172; P43220; Potency, µM (doses to about 45.6 µM), actives largely listed as activators; HEK293 GLP-1R CRE-luciferase, luminescence, 4-6 h; cells express a hypersensitive GLP-1R form; hit rate 0.007% among 380,000
A number is an active result; n = inactive; u = inconclusive; x = no result given; [ ] = another dose, or the depositor's remark. Calls come from the whole dose curve; as a rule, active = well fitted curve in the direction sought with a large enough effect; inconclusive = small, poorly fitted or top-dose-only effect, or another doubt; inactive = no such curve, though single readings can be large; an effect the other way counts as inactive or inconclusive.

SMILES	Integrin act MD	BRCA1 expr up	GLP-1R inv ag	HEK293 tox	GLP1R ag
Cc1nc(-c2ccccc2)sc1CCNC(=O)C(=O)Nc1ccc2c(c1)OCO2	x	n	n	n	n
CC(C)(C)S(=O)(=O)N1C[C@@H]2CC/C=C\C/C=C\2[C@H]1CCO	n	n	5µM	n	n
CCOc1ccc2nc(N3CCCC(C(=O)Nc4ccc(OC)c(Cl)c4)C3)sc2c1 (stereo not given)	x	x	n	n	x
COC(=O)CSc1ncnc2c1cnn2Cc1ccccc1	n	n	n	n	n
O=C1C=CCC(/C=C/c2ccccc2)O1 (stereo not given)	n	n	2.5µM	n	n
CN(C(=O)c1cc2sccc2n1C)C1CCCCC1	n	6.3µM	u	n	n
Cc1ccc(NC(=O)CCc2c(C)nn(-c3ccc(N4CCCCC4)nn3)c2C)cc1F	n	3.2µM	u	n	n
Cc1ccc(NC(=O)c2ccccc2)cc1	n	3.5µM	n	n	n
CC(NC(=O)C(Cc1ccccc1)n1cccc1)c1ccccc1 (stereo not given)	n	n	11µM	n	n
COc1ccccc1/C=C/c1onc(C)c1S(=O)(=O)N1CCC(C(=O)N2CCC(C)CC2)CC1	x	x	n	n	x
O=C(/C=C/c1ccc(-c2ccc(F)cc2)o1)N1CCCC1	n	4µM	n	n	u
CCOC(=O)c1nn(-c2cccc(OC)c2)c(-c2ccccc2)c1C(=O)c1ccccc1	n	n	5.6µM	n	n
CCC(=O)Nc1ccc2c(c1)ncn2-c1ccc(C)cc1	n	2µM	n[0.307 µM]	n[0.307 µM]	n
COCCCOc1cc(C[C@@H](C[C@H](N)[C@@H](O)C[C@H](C(=O)NCC(C)(C)C(N)=O)C(C)C)C(C)C)ccc1OC	x	x	x	x	n
O=C(Nc1ccc2c(c1)Cc1cc([N+](=O)[O-])ccc1-2)C(F)(F)F	n	4µM	n	n	n
O=S(=O)(NCCc1csc2nc(-c3ccccc3)nn12)c1cccs1	x	x	n	n	x
CN(Cc1ccccc1F)C(=O)c1ccc(Oc2ccccc2)cc1	n	n	u	n	n
CC(C)(C)OC(=O)[C@H](Cc1ccccc1)NC(=O)c1nc[nH]c1C(=O)N[C@@H](Cc1ccccc1)C(=O)OC(C)(C)C	n	n	10µM	n	n
Cn1cc(C(=O)NCc2ccc(Cl)cc2)c(=O)c2cc(S(=O)(=O)N3CCCCCC3)ccc21	x	x	n	n	x
Cc1c2cnn(-c3ccccc3)c(=O)c2c(C)n1CC(=O)N1CCN(c2ccc(F)cc2)CC1	x	n	n	n	x
COc1ccccc1-c1nn(-c2ccccc2)cc1C(=O)N1CCc2ccccc2C1	n	n	10µM	n	n
O=C(c1ccc(F)cc1)c1ccc(N2CCCCC2)cc1	n	5µM	u	n	n
Cc1cc(-c2ccccc2)nc(Oc2cccc(C(F)(F)F)c2)c1S(C)(=O)=O	n	n	10µM	n	n
O=C(Cc1cccs1)Nc1ccc(-c2nnc(-c3ccccc3)o2)cc1	n	n	n	n	n
O=C(NCc1ccc(Cl)cc1)c1ccc(NC(=O)N2CC3CCCN3c3ccccc32)cc1 (stereo not given)	x	x	u	n	x
SMILES	Integrin act MD	BRCA1 expr up	GLP-1R inv ag	HEK293 tox	GLP1R ag
CCN(CC)CC(O)COC(c1ccccc1)c1ccccc1 (stereo not given)	n	n	n	n	n
COc1ccc(-c2coc3cc(OC(C)=O)c(OC)cc3c2=O)cc1	n	10µM	n	n	n
COc1ccc(Cl)cc1NC(=O)C(C)N(C)Cc1ccc(C(F)(F)F)cc1 (stereo not given)	n	n	8.9µM	n	n
O=S(=O)(NC(=NC1CCCCC1)c1ccccc1)c1ccccc1	n	n	n	n	n
O=C(CN1C(=O)CCC1=O)Nc1nc(-c2nc3ccccc3s2)cs1	n	5.01µM	n	n	n
COc1ccc(-c2cc(N)n(S(=O)(=O)c3ccc(C)cc3)n2)c(OC)c1	n	n	n	n	n
NCc1cn(Cc2ccccc2)nc1-c1ccccc1	x	n	x	x	x
COc1ccc(Cl)cc1-c1cc(C(=O)NCc2cccc(Cl)c2)[nH]n1	x	n	3.2µM	n	n
CC(C)C(=O)NCCc1nc2ccccc2n1CCCOc1ccc(Cl)cc1	n	n	u	u	n
CCOC(=O)Nc1ccc(/C=C/c2ccnc3ccccc23)cc1	x	n	x	x	x
COc1cccc(/C=C2\CCc3ccccc3C2=O)c1	n	13µM	n	n	n
C=CCOc1ccc(/C=C/C(=O)OCC(=O)NCc2cccc(OC)c2)cc1	n	n	n	n	n
CSCCNC(=O)c1ccc(C(C)(C)C)cc1	n	7.1µM	u	n	n
CC(C)(C)NCC(O)CON=C1c2ccccc2-c2ccccc21 (stereo not given)	n	n	4µM	u	n
CCOC(=O)C(C#N)c1ccccn1 (stereo not given)	n	n	n	n	n
COc1cccc(N2CCN(C(=O)CCCn3c(=O)[nH]c4ccc(Br)cc4c3=O)CC2)c1	x	n	u	n	n
CC(C)Cn1cc(C(=O)N2CCN(c3cccc(Cl)c3)CC2)c2c3ccccc3n(C)c2c1=O	x	x	10µM	n	x
COC(=O)C1=C(C)N(c2ccc(Cl)c(Cl)c2)C(=O)C1	n	n	12.6µM	n	n
CCCN(c1ccccc1F)S(=O)(=O)c1cc(-c2cc(C)no2)ccc1C	x	x	u	n	x
Cc1cccc(CSC(Nc2ccc(F)cc2)=C(C#N)C#N)c1	n	n	u	u	n
COc1cccc(-c2cnc3cccnn23)c1	x	13µM	n	n	n
CCOc1ccc(CN2CCN(Cc3cccc4c3OCO4)CC2CCO)cc1 (stereo not given)	n	n	u	n	n
CCCOc1ccccc1Cn1c(=O)sc2ccccc21	x	x	u	n	x
O=C(NC1CCCCC1)c1cc(C2CC2)nn1-c1ccccc1	n	n	5.6µM	n	n
N#Cc1ccccc1Oc1ccc(S(=O)(=O)N2CCCCC2)cn1	n	10µM	n	n	n
SMILES	Integrin act MD	BRCA1 expr up	GLP-1R inv ag	HEK293 tox	GLP1R ag
COc1cc(Cl)ccc1OCc1cc(C(=O)N2CCN(C)CC2)no1	n	n	n	n	n
Clc1cccc2sc(N3CCOCC3)nc12	n	16µM	n	n	u
Cc1ccc(-n2nc3c(N4CCC(C(=O)NC(C)c5ccccc5)CC4)nnc(C)c3c2C)cc1 (stereo not given)	x	x	u	n	x
COc1ccccc1Cn1c(CNS(=O)(=O)c2ccc(Cl)s2)nc2cccnc21	x	x	n	n	x
CC(C)(C)c1ccc(C(=O)NNc2ncnc3c2cnn3-c2ccccc2)cc1	x	x	n	n	x
COCc1c(C(=O)OCc2nc3ccsc3c(=O)[nH]2)oc2ccccc12	1.1µM	n	n	n	n
CCCCc1nc(NCCNC(=O)c2ccco2)c(C#N)c2c1CSC(C)(C)C2	n	n	n	n	n
O=[N+]([O-])c1ccc(COc2ccc(CN3CCOCC3)cc2)cc1	n	u	u	n	n
O=C(NC1CCN(Cc2ccccc2)CC1)c1cccc(NS(=O)(=O)c2ccc(Br)cc2)c1	n	n	11µM	n	n
C#CCOc1nc(C)cc(C)c1S(=O)(=O)c1ccccc1C	n	n	u	n	n
Cc1nc(NC(=O)c2oc3ccccc3c2C)sc1C(=O)N(C)C	n	13µM	n	n	n

High-throughput results from PubChem.
